Test results: PubChem BioAssay (NCATS)
Records with an inconclusive call do not appear. Where a call stands in place of a potency, no number is given. The source holds several records for some structures; these can differ, active in one and inactive in another. The source made the active and inactive calls. Calls come from the whole dose curve; as a rule, active = well fitted inhibition curve with a large enough effect; inconclusive = small, poorly fitted or top-dose-only effect; inactive = no such curve, though single readings can be large or run the other way.

molecular target: Papain (Carica papaya) (UniProt P00784); experiment: Primary qHTS assay for inhibitors of the protease papain (AID 1645873); conditions: papain Z-FR-AMC cleavage, AMC fluorescence; series mostly up to 49.8 µM;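 note: papain turnover of Z-FR-AMC read as the AMC fluorescence gain over 10 min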
Potency is the fitted concentration of half-maximal effect.

Sequence of Papain (Carica papaya) (P00784 whole entry, looked up): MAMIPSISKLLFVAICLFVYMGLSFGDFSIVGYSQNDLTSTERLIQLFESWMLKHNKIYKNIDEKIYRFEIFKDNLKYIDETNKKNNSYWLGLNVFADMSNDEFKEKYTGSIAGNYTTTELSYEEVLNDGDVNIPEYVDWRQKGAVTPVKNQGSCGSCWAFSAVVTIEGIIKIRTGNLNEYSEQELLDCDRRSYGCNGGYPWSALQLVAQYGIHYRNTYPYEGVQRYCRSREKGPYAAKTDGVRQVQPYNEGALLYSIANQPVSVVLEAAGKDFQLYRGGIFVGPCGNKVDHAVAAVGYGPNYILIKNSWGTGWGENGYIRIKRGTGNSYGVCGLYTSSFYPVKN

Row | SMILES | Potency
1 | C[N+]1(C)C2CC(OC(=O)[C@H](CO)c3ccccc3)CC1C1OC12 (some centres not stated) | 1.12 µM (active) and inactive
2 | N[C@@H](CC(=O)O)C(=O)O | inactive
3 | CCCCCCCCCCCCCCCCCC(=O)OC(CC(=O)O)C[N+](C)(C)C (configuration not stated) | inactive
4 | CCC(CO)Nc1nc(NCc2ccccc2)c2ncn(C(C)C)c2n1 (configuration not stated) | inactive
5 | NS(=O)(=O)C#Cc1ccccc1 | inactive
6 | Nc1nc(OCC2CCCCC2)c2[nH]cnc2n1 | inactive
7 | O=c1[nH]c2cc([N+](=O)[O-])c([N+](=O)[O-])cc2[nH]c1=O | inactive
8 | O=C(CCc1ccncc1)NNC(=O)N1Cc2ccccc2Oc2ccc(Cl)cc21 | inactive
9 | S=c1[nH]c(-c2ccccc2)cn1-c1ccccc1 | inactive
10 | Nc1nc(Cl)nc2c1ncn2[C@@H]1O[C@H](COP(=O)(O)OP(=O)(O)OP(=O)(O)O)[C@@H](O)[C@H]1O | inactive
11 | CN(C)CCC(c1ccc(Cl)cc1)c1ccccn1 (configuration not stated) | inactive
12 | CNC(=O)[C@H]1O[C@@H](n2cnc3c(NCc4ccc(N)cc4)ncnc32)[C@H](O)[C@@H]1O | inactive
13 | O=C(/C=C/c1ccc(O)c(O)c1)OCCc1ccccc1 | inactive
14 | Clc1ccc(N2CCN(Cc3c[nH]c4ncccc34)CC2)cc1 | inactive
15 | Cn1c(=O)c(-c2c(Cl)cccc2Cl)cc2cnc(Nc3ccc(N4CCOCC4)cc3)nc21 | inactive
16 | CN1C2CCC1CC(OC(=O)C(O)c1ccccc1)C2 (configuration not stated) | inactive
17 | CC12C(=O)OC(=O)C1(C)C1CCC2O1 (configuration not stated) | inactive
18 | CC(=O)SCC[N+](C)(C)C | inactive
19 | CC(C)NCC(O)COc1cccc2ccccc12 (configuration not stated) | inactive

Row | SMILES | Potency
20 | Cc1cc(NC(=O)Nc2ccc3c(ccn3C)c2)sn1 | inactive
21 | Nc1nc(SCc2ccc([N+](=O)[O-])cc2)c2ncn([C@@H]3O[C@H](CO)[C@@H](O)[C@H]3O)c2n1 | inactive
22 | O=[N+]([O-])c1ccc(CSc2ncnc3c2ncn3[C@@H]2O[C@H](CO)[C@@H](O)[C@H]2O)cc1 | inactive
23 | COCCOc1cc2ncnc(Cl)c2cc1OCCOC | inactive
24 | COc1ccc(/C=C/c2nc(NCCCN(C)C)c3ccccc3n2)cc1 | 28.2 µM (active)
25 | COc1cc(C(O)CO)ccc1OS(=O)(=O)O (configuration not stated) | inactive
26 | CN1CCc2cc(NC(=O)Nc3cccnc3)ccc21 | inactive
27 | Nc1nc(Cl)nc2c1ncn2[C@@H]1O[C@H](CO)[C@@H](O)[C@H]1O | inactive
28 | Cn1ncc(S(=O)(=O)Cc2ccccc2)c(Br)c1=O | inactive
29 | COc1cccc(OC)c1OCCNCC1COc2ccccc2O1 (configuration not stated) | inactive
30 | NC[C@H]1O[C@@H](n2cnc3c(N)ncnc32)[C@H](O)[C@@H]1O | inactive
31 | CCCN(CC1CC1)c1nc(C)nc(Nc2c(Cl)cc(Cl)cc2Cl)c1Cl | inactive
32 | C=CC(C)=C[C@@]1(C)SC(=O)C(C)=C1O | inactive
33 | Nc1ccn([C@@H]2O[C@H](CO)[C@@H](O)[C@@H]2O)c(=O)n1 | inactive
34 | COc1cc2c(CCNC(C)=O)c[nH]c2cc1Cl | inactive
35 | O=C(c1ccc(OCCCc2cnc[nH]2)cc1)C1CC1 | inactive
36 | Nc1ncnc2c1ncn2[C@@H]1O[C@H](COP(=O)(O)CP(=O)(O)OP(=O)(O)O)[C@@H](O)[C@H]1O | inactive
37 | O=C(O)c1cc(=O)c2c(Cl)cc(Cl)cc2[nH]1 | inactive
